# PubChem BioAssay AID1159580 (chemical genetic matrix, 2015)
# Values joined by “and” are separate entries in the source; they are usually repeats but may differ in a detail not shown here. Identical values can stand only once. The campaign covered roughly 5,500 compounds. About 2,000 (36%) were called active. Roughly 18% stayed inconclusive and do not appear here. The list shows a part of the results. Values without a mark were called inactive. Cut-off read from the data, not from the text of the source: active = normalized growth mostly below about 0.91 (no sharp cut-off); inconclusive = no clear call, values can overlap the other calls; inactive = mostly above about 0.92.
# Test: chemical genetic growth profiling, strain panel (AID 1159580);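 note: tested at 20 µM; growth read once vehicle control cultures reached saturation at 30 °C; 1 = growth at the plate median or of vehicle wells; lower values mean less growth of the strain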
# Details: growth OD
# [1] = S. cerevisiae deletion strains, locus YAL013W, strain DEP1, stronger effect = lower value
# [2] = S. cerevisiae deletion strains, locus YBR229C, strain ROT2, stronger effect = lower value
# [3] = S. cerevisiae deletion strains, locus YDL101C, strain DUN1, stronger effect = lower value
# [4] = S. cerevisiae deletion strains, locus YDL134C, strain PPH21, stronger effect = lower value
# [5] = S. cerevisiae deletion strains, locus YDR150W, strain NUM1, stronger effect = lower value
# [6] = S. cerevisiae deletion strains, locus YEL061C, strain CIN8, stronger effect = lower value
# [7] = S. cerevisiae deletion strains, locus YGR078C, strain PAC10, stronger effect = lower value
# [8] = S. cerevisiae deletion strains, locus YGR229C, strain SMI1, stronger effect = lower value
# [9] = S. cerevisiae deletion strains, locus YHR030C, strain SLT2, stronger effect = lower value
# [10] = S. cerevisiae deletion strains, locus YJR043C, strain POL32, stronger effect = lower value
# [11] = S. cerevisiae deletion strains, locus YJR075W, strain HOC1, stronger effect = lower value
# [12] = S. cerevisiae deletion strains, locus YLR039C, strain RIC1, stronger effect = lower value
# [13] = S. cerevisiae deletion strains, locus YLR262C, strain YPT6, stronger effect = lower value
# [14] = S. cerevisiae deletion strains, locus YMR263W, strain SAP30, stronger effect = lower value
# [15] = S. cerevisiae deletion strains, locus YMR307W, strain GAS1, stronger effect = lower value
# [16] = S. cerevisiae deletion strains, locus YNL128W, strain TEP1, stronger effect = lower value
# [17] = S. cerevisiae deletion strains, locus YNL153C, strain GIM3, stronger effect = lower value
# [18] = S. cerevisiae deletion strains, locus YNL322C, strain KRE1, stronger effect = lower value
# [19] = S. cerevisiae deletion strains, locus YOL006C, strain TOP1, stronger effect = lower value
# [20] = S. cerevisiae deletion strains, locus YPL055C, strain LGE1, stronger effect = lower value
# [21] = S. cerevisiae deletion strains, locus YPL241C, strain CIN2, stronger effect = lower value
# [22] = S. cerevisiae deletion strains, locus YAL040C, strain CLN3, stronger effect = lower value
# [23] = S. cerevisiae deletion strains, locus YCL061C, strain MRC1 (second series), stronger effect = lower value
# [24] = S. cerevisiae deletion strains, locus YDR363W, strain ESC2, stronger effect = lower value
# [25] = S. cerevisiae deletion strains, locus YER002W, strain NOP16, stronger effect = lower value
# [26] = S. cerevisiae deletion strains, locus YNL175C, strain NOP13, stronger effect = lower value
# [27] = S. cerevisiae deletion strains, locus YNL197C, strain WHI3, stronger effect = lower value
# [28] = S. cerevisiae deletion strains, locus YNL224C, strain SQS1, stronger effect = lower value
# [29] = S. cerevisiae deletion strains, locus YOR083W, strain WHI5 (second series), stronger effect = lower value
smiles,measurement,setting,value
Cc1ccc(O)c(C(CCN(C(C)C)C(C)C)c2ccccc2)c1 (stereo not given),normalized growth,[1],1.01
same,normalized growth,"S. cerevisiae deletion strains, locus YBR021W, strain FUR4, stronger effect = lower value",1
same,normalized growth,[2],1.01
same,normalized growth,"S. cerevisiae deletion strains, locus YCL029C, strain bik1, stronger effect = lower value",0.998
same,normalized growth,"S. cerevisiae deletion strains, locus YDL035C, strain GPR1, stronger effect = lower value",1.01
same,normalized growth,"S. cerevisiae deletion strains, locus YDL074C, strain BRE1, stronger effect = lower value",1.03
same,normalized growth,[3],1.01
same,normalized growth,[4],1.02
same,normalized growth,"S. cerevisiae deletion strains, locus YDL185W, strain tfp1, stronger effect = lower value",0.989
same,normalized growth,"S. cerevisiae deletion strains, locus YDL192W, strain arf1, stronger effect = lower value",1
same,normalized growth,"S. cerevisiae deletion strains, locus YDR101C, strain arx1, stronger effect = lower value",0.988
same,normalized growth,[5],1.01
same,normalized growth,"S. cerevisiae deletion strains, locus YDR162C, strain NBP2, stronger effect = lower value",1
same,normalized growth,"S. cerevisiae deletion strains, locus YDR318W, strain mcm21, stronger effect = lower value",0.991
same,normalized growth,"S. cerevisiae deletion strains, locus YDR388W, stronger effect = lower value",0.983
same,normalized growth,"S. cerevisiae deletion strains, locus YDR502C, strain sam2, stronger effect = lower value",0.996
same,normalized growth,[6],1.01
same,normalized growth,"S. cerevisiae deletion strains, locus YER110C, stronger effect = lower value",0.995
same,normalized growth,"S. cerevisiae deletion strains, locus YER155C, strain BEM2, stronger effect = lower value",1.01
same,normalized growth,"S. cerevisiae deletion strains, locus YER167W, strain BCK2, stronger effect = lower value",0.994
same,normalized growth,"S. cerevisiae deletion strains, locus YGL078C, strain dbp3, stronger effect = lower value",0.996
same,normalized growth,"S. cerevisiae deletion strains, locus YGL086W, strain mad1, stronger effect = lower value",0.995
same,normalized growth,"S. cerevisiae deletion strains, locus YGL248W, strain PDE1, stronger effect = lower value",1
same,normalized growth,[7],1.01
same,normalized growth,"S. cerevisiae deletion strains, locus YGR135W, strain pre9, stronger effect = lower value",0.985
same,normalized growth,[8],0.995
same,normalized growth,"S. cerevisiae deletion strains, locus YGR252W, strain gcn5, stronger effect = lower value",1
same,normalized growth,[9],1.01 and 1.03
same,normalized growth,"S. cerevisiae deletion strains, locus YHR079C, strain IRE1 (second series), stronger effect = lower value",0.988
same,normalized growth,"S. cerevisiae deletion strains, locus YHR079C, strain IRE1, stronger effect = lower value",0.981
same,normalized growth,"S. cerevisiae deletion strains, locus YHR094C, strain hxt1, stronger effect = lower value",0.987
same,normalized growth,"S. cerevisiae deletion strains, locus YHR129C, strain ARP1, stronger effect = lower value",1.02
same,normalized growth,"S. cerevisiae deletion strains, locus YHR200W, strain rpn10, stronger effect = lower value",0.982
same,normalized growth,"S. cerevisiae deletion strains, locus YIL066C, strain RNR3, stronger effect = lower value",1.02
same,normalized growth,"S. cerevisiae deletion strains, locus YIL073C, strain SPO22, stronger effect = lower value",0.967
same,normalized growth,"S. cerevisiae deletion strains, locus YIL125W, strain kgd1, stronger effect = lower value",0.985
same,normalized growth,"S. cerevisiae deletion strains, locus YIR030C, strain dcg1, stronger effect = lower value",0.993
same,normalized growth,"S. cerevisiae deletion strains, locus YJL095W, strain BCK1, stronger effect = lower value",1.01
same,normalized growth,"S. cerevisiae deletion strains, locus YJL134W, strain LCB3, stronger effect = lower value",1
same,normalized growth,"S. cerevisiae deletion strains, locus YJL168C, strain set2, stronger effect = lower value",0.99
same,normalized growth,"S. cerevisiae deletion strains, locus YJL187C, strain SWE1 (second series), stronger effect = lower value",1.01
same,normalized growth,[10],1
same,normalized growth,"S. cerevisiae deletion strains, locus YJR066W, strain TOR1, stronger effect = lower value",0.958
same,normalized growth,[11],1
same,normalized growth,"S. cerevisiae deletion strains, locus YKL009W, strain mrt4, stronger effect = lower value",1
same,normalized growth,"S. cerevisiae deletion strains, locus YKL068W, stronger effect = lower value",0.986
same,normalized growth,"S. cerevisiae deletion strains, locus YKL085W, strain MDH1 (second series), stronger effect = lower value",0.99
same,normalized growth,"S. cerevisiae deletion strains, locus YKL085W, strain MDH1, stronger effect = lower value",0.99
same,normalized growth,"S. cerevisiae deletion strains, locus YKL190W, strain CNB1, stronger effect = lower value",1.01
same,normalized growth,"S. cerevisiae deletion strains, locus YKR001C, strain vps1, stronger effect = lower value",0.999
same,normalized growth,[12],1.06
same,normalized growth,"S. cerevisiae deletion strains, locus YLR058C, strain SHM2, stronger effect = lower value",1.01
same,normalized growth,"S. cerevisiae deletion strains, locus YLR102C, strain apc9, stronger effect = lower value",0.992
same,normalized growth,"S. cerevisiae deletion strains, locus YLR113W, strain HOG1, stronger effect = lower value",1.03
same,normalized growth,[13],1.05
same,normalized growth,"S. cerevisiae deletion strains, locus YLR268W, strain sec22, stronger effect = lower value",0.984
same,normalized growth,"S. cerevisiae deletion strains, locus YLR330W, strain CHS5, stronger effect = lower value",1.01
same,normalized growth,"S. cerevisiae deletion strains, locus YLR342W, strain FKS1 (second series), stronger effect = lower value",1.01
same,normalized growth,"S. cerevisiae deletion strains, locus YLR371W, strain rom2, stronger effect = lower value",0.972
same,normalized growth,"S. cerevisiae deletion strains, locus YLR418C, strain cdc73, stronger effect = lower value",0.982
same,normalized growth,"S. cerevisiae deletion strains, locus YML016C, strain PPZ1, stronger effect = lower value",1.02
same,normalized growth,"S. cerevisiae deletion strains, locus YML032C, strain rad52, stronger effect = lower value",0.986
same,normalized growth,"S. cerevisiae deletion strains, locus YML124C, strain tub3, stronger effect = lower value",0.991
same,normalized growth,"S. cerevisiae deletion strains, locus YMR078C, strain ctf18, stronger effect = lower value",0.978
same,normalized growth,"S. cerevisiae deletion strains, locus YMR223W, strain ubp8, stronger effect = lower value",0.996
same,normalized growth,[14],1.01
same,normalized growth,[15],0.993
same,normalized growth,"S. cerevisiae deletion strains, locus YNL067W, strain RPL9B, stronger effect = lower value",1.01
same,normalized growth,[16],1
same,normalized growth,[17],1.01
same,normalized growth,"S. cerevisiae deletion strains, locus YNL183C, strain NPR1, stronger effect = lower value",0.961
same,normalized growth,"S. cerevisiae deletion strains, locus YNL233W, strain BNI4, stronger effect = lower value",1.01
same,normalized growth,"S. cerevisiae deletion strains, locus YNL250W, strain rad50, stronger effect = lower value",0.981
same,normalized growth,"S. cerevisiae deletion strains, locus YNL271C, strain bni1, stronger effect = lower value",0.997
same,normalized growth,"S. cerevisiae deletion strains, locus YNL298W, strain CLA4, stronger effect = lower value",0.974
same,normalized growth,"S. cerevisiae deletion strains, locus YNL307C, strain MCK1, stronger effect = lower value",0.996
same,normalized growth,[18],1
same,normalized growth,"S. cerevisiae deletion strains, locus YNR052C, strain pop2, stronger effect = lower value",0.988
same,normalized growth,[19],1.05
same,normalized growth,"S. cerevisiae deletion strains, locus YOL012C, strain htz1",0.768
same,normalized growth,"S. cerevisiae deletion strains, locus YOL147C, strain pex11, stronger effect = lower value",0.986
same,normalized growth,"S. cerevisiae deletion strains, locus YOR061W, strain CKA2, stronger effect = lower value",1.02
same,normalized growth,"S. cerevisiae deletion strains, locus YOR069W, strain VPS5, stronger effect = lower value",1.01
same,normalized growth,"S. cerevisiae deletion strains, locus YOR136W, strain idh2, stronger effect = lower value",0.983
same,normalized growth,"S. cerevisiae deletion strains, locus YOR144C, strain elg1, stronger effect = lower value",0.981
same,normalized growth,"S. cerevisiae deletion strains, locus YOR184W, strain ser1, stronger effect = lower value",1
same,normalized growth,"S. cerevisiae deletion strains, locus YOR231W, strain MKK1, stronger effect = lower value",1
same,normalized growth,"S. cerevisiae deletion strains, locus YOR316C, strain cot1, stronger effect = lower value",0.985
same,normalized growth,[20],1.01
same,normalized growth,[21],1.01
same,normalized growth,"S. cerevisiae deletion strains, locus YPL256C, strain CLN2, stronger effect = lower value",0.992
same,normalized growth,"S. cerevisiae deletion strains, locus YPR119W, strain clb2, stronger effect = lower value",0.98
same,normalized growth,"S. cerevisiae deletion strains, locus YPR141C, strain kar3, stronger effect = lower value",0.985
same,normalized growth,"S. cerevisiae deletion strains, locus YPR163C, strain tif3, stronger effect = lower value",0.977
same,normalized growth,"S. cerevisiae deletion strains, locus YPR167C, strain met16, stronger effect = lower value",0.988
same,normalized growth,"S. cerevisiae deletion strains, strain wtn01, stronger effect = lower value",0.988
same,normalized growth,"S. cerevisiae strains, strain wild type, stronger effect = lower value",1
Cn1c(=O)c2c(nc(/C=C/c3cccc(Cl)c3)n2C)n(C)c1=O,normalized growth,[22],0.996
same,normalized growth,[23],0.981
same,normalized growth,[24],1.05
same,normalized growth,[25],1.01
same,normalized growth,[8],0.996
same,normalized growth,[16],0.993
same,normalized growth,[17],0.946
same,normalized growth,[26],0.969
same,normalized growth,[27],0.954
same,normalized growth,[28],0.995
same,normalized growth,[18],1.02
same,normalized growth,[29],0.964
same,normalized growth,[20],1.03
same,normalized growth,[21],0.995
COc1ccc(/C=C2/C(=O)N(c3cccc(Cl)c3)N=C2C)cc1,normalized growth,[1],0.983
same,normalized growth,[2],0.963
same,normalized growth,[3],1
same,normalized growth,[4],0.991
same,normalized growth,[5],1
same,normalized growth,[6],0.964
same,normalized growth,[7],0.962
same,normalized growth,[9],0.53 (active)
same,normalized growth,"S. cerevisiae deletion strains, locus YHR087W, strain rtc3, stronger effect = lower value",0.866 (active)
same,normalized growth,"S. cerevisiae deletion strains, locus YJL187C, strain SWE1, stronger effect = lower value",0.921 (active)
same,normalized growth,[10],1.03
same,normalized growth,[11],0.934
same,normalized growth,[12],0.62 (active)
same,normalized growth,"S. cerevisiae deletion strains, locus YLR058C, strain SHM2 (second series), stronger effect = lower value",0.963
same,normalized growth,"S. cerevisiae deletion strains, locus YLR085C, strain ARP6, stronger effect = lower value",0.744 (active)
same,normalized growth,[13],0.699 (active)
same,normalized growth,"S. cerevisiae deletion strains, locus YML094W, strain GIM5, stronger effect = lower value",0.865 (active)
same,normalized growth,"S. cerevisiae deletion strains, locus YMR219W, strain ESC1, stronger effect = lower value",0.938 (active)
same,normalized growth,[14],0.989
same,normalized growth,[17],0.999
same,normalized growth,"S. cerevisiae deletion strains, locus YNL298W, strain CLA4 (second series), stronger effect = lower value",0.839
same,normalized growth,[18],0.973
same,normalized growth,"S. cerevisiae deletion strains, locus YNR030W, strain Alg12, stronger effect = lower value",0.88 (active)
same,normalized growth,[19],0.849
same,normalized growth,[20],0.961
same,normalized growth,[21],0.897
same,normalized growth,"S. cerevisiae deletion strains, locus YPR135W, strain CTF4, stronger effect = lower value",0.599 (active)
Cn1cc(C(=O)OCC2CCN(CCNS(C)(=O)=O)CC2)c2ccccc21,normalized growth,[22],1
same,normalized growth,[23],1.01
same,normalized growth,[5],1.01
same,normalized growth,[24],1
same,normalized growth,[25],1.01
same,normalized growth,[15],1
same,normalized growth,[16],1.03
same,normalized growth,[17],1.04
same,normalized growth,[26],1.05
same,normalized growth,[27],1.06
same,normalized growth,[28],1.05
same,normalized growth,[29],1.03
